About 79,000 compounds went through this panel and 15% of them were active in at least one assay; those are over-represented in the sample as a whole. Activity calls are given as the source filed them. Cut-off read from the data, not from the text of the source: active = growth inhibition above about 70%; inactive = the rest.

The nature of the first test: NCI Yeast Anticancer Drug Screen. Data for the sgs1 mgt1 strain (AID 161).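 Note: 0% = growth of cultures given vehicle only.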 As to conditions: S. cerevisiae sgs1 mgt1 strain, at 50.0 µM, stronger effect = higher value. Summed up: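 Test agents were incubated with a DNA-repair-mutant yeast strain. Growth was then read and compared against vehicle-treated controls.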
As to `Cn1nnnc1NN(c1nnnn1C)C1C=CCC=C1`, the growth inhibition was 0% (inactive).
Still for that read-out and setting: in the case of `CN(C(=O)/C=C/c1ccccc1)c1ccccc1` it was 49.5% (inactive); in that of `O=C(O)C(Cc1ccc(O)cc1)NC(=O)C(CSC(c1ccccc1)(c1ccccc1)c1ccccc1)NC(c1ccccc1)(c1ccccc1)c1ccccc1` (stereo not given), 11.5% (inactive); in that of `O=P(Nc1cccc(Cl)c1)(Nc1cccc(Cl)c1)c1ccccc1`, 96.9% (active).
With `S=c1nc[nH]c2nc[nH]c12`, the growth inhibition was -6.75% (inactive).
The same measure, in the same setting: in the case of `O=S(=O)(O)c1ccc2cc(O)ccc2c1` it was 13.8% (inactive); in that of `CC(O)CCNC(c1ccccc1)C(O)c1ccccc1` (stereo not given), -2.85% (inactive).
The same measure, in the same setting: in the case of `CCOCCC(O)CC` (stereo not given) it was -4.9% (inactive); in that of `CCSc1cc(=O)n(C)c(=O)n1C`, 21.3% (inactive); in that of `COC(=O)C1CSCN1` (stereo not given), -26.9% (inactive).
Still for that read-out and setting: for `CN1C(=O)/C(=C2\SC(=O)N(CN3CCCCC3)C2=O)c2cc(Br)ccc21` the value was -11.2% (inactive); for `Cc1nn(C)c(C#N)c1[N+](=O)[O-]`, -36.3% (inactive); for `CN(C)CCN1CCCN(C)CC1`, -4.25% (inactive).
Consider `Nc1c(Cl)ncnc1Cl`, for which the growth inhibition was -16.4% (inactive).
Same read-out and setting: for `COC1=C(c2ccccc2)P(=O)(Cc2ccccc2)C2CCCC12` (stereo not given) the value was 35.9% (inactive); for `CC(=O)c1ccc(Cl)c(Cl)c1`, -3.75% (inactive); for `CC(C)c1ccc(/C=N\N(C)C)cc1`, -13.8% (inactive).
Same read-out and setting: in the case of `C[Si](C)(C)c1ccc(-c2ccccc2)cc1` it was 2.25% (inactive); in that of `CCCNCCC(=O)Nc1ccccc1C(=O)OCC`, 0.2% (inactive).
Same read-out and setting: in the case of `N#Cc1c(Br)n(C2OC(CO)C(O)C2O)c2ncncc12` (stereo not given) it was 1.55% (inactive); in that of `CC(C)(C)c1ccc2c(c1)CNCCNCCNCc1cc(C(C)(C)C)ccc1OCC1(CO2)COc2ccc(C(C)(C)C)cc2CNCCNCCNCc2cc(C(C)(C)C)ccc2OC1`, 92% (active).
Turning to `COC(=O)c1c2c(cc3c1CC1(Cc4cc5c(c(C=O)c4C1)CCC5)C3)CCC2` (stereo not given), the growth inhibition is 8.25% (inactive).
As for `CC(=O)CC(=O)Nc1ccccc1[N+](=O)[O-]`, the growth inhibition was -0.65% (inactive).
On the same count and under the same terms, for `O=C1c2ccccc2CN1c1ccccc1` the value was -3.25% (inactive).
On the same count and under the same terms, for `O=C(c1ccccc1)C1(Br)CCCCC1` the value was 19.8% (inactive); for `COc1ccc(S(=O)(=O)N/N=C/c2cc(I)cc([N+](=O)[O-])c2O)cc1OC`, 17.1% (inactive).
On the same count and under the same terms, for `O=c1[nH]c(/C=C(\O)c2ccncc2)nc2ccccc12` the value was -6.45% (inactive).
As to `COC(=O)c1c2c(C)ccc(C)c2nc2c(C)ccc(C)c12`, the growth inhibition was -2.05% (inactive).
The same measure, in the same setting: for `COC(=O)C1C(O)CCC2CN3CCc4c([nH]c5cccc(OC)c45)C3CC21` (stereo not given) the value was 14.3% (inactive); for `N=C(N)SCCC(=O)CCSC(=N)N`, 33.6% (inactive).
The same measure, in the same setting: for `CN1c2ccccc2S(=O)(=O)n2c(COc3ccc(Cl)cc3)nnc21` the value was 2.5% (inactive); for `C=C(Br)CNC(=O)c1ccccc1`, -1.35% (inactive).
Still for that read-out and setting: in the case of `CSc1ccc(NC(=O)Nc2ccc(Nc3ccccc3)cc2)cc1` it was 15.1% (inactive); in that of `O=S(=O)(O)c1cc(N=Nc2cc(S(=O)(=O)O)c3ccccc3c2O)ccc1/C=C/c1ccc(N=Nc2cc(S(=O)(=O)O)c3ccccc3c2O)cc1S(=O)(=O)O`, 17.6% (inactive); in that of `N#Cc1ccccc1OCCCCCCCCCCOc1ccccc1C#N`, -19.6% (inactive).
As to `N#CC(NCCCNC(C#N)c1ccccc1)c1ccccc1` (stereo not given), the growth inhibition is -4.6% (inactive).
For `CCNCc1ccccc1`, the growth inhibition was -22.1% (inactive).
Same read-out and setting: in the case of `CCCCCCCCCCCCCCCCOc1ccc(C2=NCC(C)S2)c(C)c1` (stereo not given) it was 12.1% (inactive); in that of `CN(C)/N=C1/CCCCC1C(O)(c1ccccc1)c1ccccc1` (stereo not given), -15.4% (inactive).
The same measure, in the same setting: in the case of `O=c1/c(=C/c2ccco2)sc2nc3ccccc3n12` it was 14.5% (inactive).

The nature of another test: NCI Yeast Anticancer Drug Screen. Data for the cln2 rad14 strain (AID 165).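 Note: 0% = growth equal to vehicle treated cultures.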 The settings on record: S. cerevisiae cln2 rad14 strain, at 50.0 µM, stronger effect = higher value. In a few lines:
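cln2 rad14 yeast strain; compound exposure; growth inhibition read vs vehicle controls.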
For the compound `Cn1nnnc1NN(c1nnnn1C)C1C=CCC=C1`, the growth inhibition was -18% (inactive).
Same read-out and setting: for `CN(C(=O)/C=C/c1ccccc1)c1ccccc1` the value was 27.1% (inactive).
Same read-out and setting: for `O=C(O)C(Cc1ccc(O)cc1)NC(=O)C(CSC(c1ccccc1)(c1ccccc1)c1ccccc1)NC(c1ccccc1)(c1ccccc1)c1ccccc1` (stereo not given) the value was -2.35% (inactive); for `O=P(Nc1cccc(Cl)c1)(Nc1cccc(Cl)c1)c1ccccc1`, 76.7% (active).
Still for that read-out and setting: in the case of `S=c1nc[nH]c2nc[nH]c12` it was -66.5% (inactive); in that of `O=S(=O)(O)c1ccc2cc(O)ccc2c1`, 14.5% (inactive); in that of `CC(O)CCNC(c1ccccc1)C(O)c1ccccc1` (stereo not given), -7.4% (inactive).
On to `CCOCCC(O)CC` (stereo not given), for which the growth inhibition is 17.7% (inactive).
Same read-out and setting: in the case of `CCSc1cc(=O)n(C)c(=O)n1C` it was 4.55% (inactive); in that of `COC(=O)C1CSCN1` (stereo not given), -61.4% (inactive); in that of `CN1C(=O)/C(=C2\SC(=O)N(CN3CCCCC3)C2=O)c2cc(Br)ccc21`, 10.2% (inactive).
Turning to `Cc1nn(C)c(C#N)c1[N+](=O)[O-]`, the growth inhibition was 4.4% (inactive).
For `CN(C)CCN1CCCN(C)CC1`, the growth inhibition was -17.2% (inactive).
As to `Nc1c(Cl)ncnc1Cl`, the growth inhibition is -0.65% (inactive).
On the same count and under the same terms, in the case of `COC1=C(c2ccccc2)P(=O)(Cc2ccccc2)C2CCCC12` (stereo not given) it was 7.6% (inactive); in that of `CC(=O)c1ccc(Cl)c(Cl)c1`, 14.9% (inactive); in that of `CC(C)c1ccc(/C=N\N(C)C)cc1`, -5.6% (inactive).
Same read-out and setting: in the case of `C[Si](C)(C)c1ccc(-c2ccccc2)cc1` it was -61.7% (inactive).
The same measure, in the same setting: in the case of `CCCNCCC(=O)Nc1ccccc1C(=O)OCC` it was -43.1% (inactive); in that of `N#Cc1c(Br)n(C2OC(CO)C(O)C2O)c2ncncc12` (stereo not given), -0.05% (inactive).
On to `CC(C)(C)c1ccc2c(c1)CNCCNCCNCc1cc(C(C)(C)C)ccc1OCC1(CO2)COc2ccc(C(C)(C)C)cc2CNCCNCCNCc2cc(C(C)(C)C)ccc2OC1`, for which the growth inhibition was 91.2% (active).
Same read-out and setting: for `COC(=O)c1c2c(cc3c1CC1(Cc4cc5c(c(C=O)c4C1)CCC5)C3)CCC2` (stereo not given) the value was 1.55% (inactive); for `CC(=O)CC(=O)Nc1ccccc1[N+](=O)[O-]`, 15.9% (inactive).
For the compound `O=C1c2ccccc2CN1c1ccccc1`, the growth inhibition is 6.45% (inactive).
Same read-out and setting: for `O=C(c1ccccc1)C1(Br)CCCCC1` the value was -8.8% (inactive); for `COc1ccc(S(=O)(=O)N/N=C/c2cc(I)cc([N+](=O)[O-])c2O)cc1OC`, 4.95% (inactive).
Take `O=c1[nH]c(/C=C(\O)c2ccncc2)nc2ccccc12`: the growth inhibition was 12% (inactive).
The same measure, in the same setting: in the case of `COC(=O)c1c2c(C)ccc(C)c2nc2c(C)ccc(C)c12` it was -15.3% (inactive); in that of `COC(=O)C1C(O)CCC2CN3CCc4c([nH]c5cccc(OC)c45)C3CC21` (stereo not given), 7.85% (inactive).
Consider `N=C(N)SCCC(=O)CCSC(=N)N`, for which the growth inhibition was 32.2% (inactive).
For the compound `CN1c2ccccc2S(=O)(=O)n2c(COc3ccc(Cl)cc3)nnc21`, the growth inhibition is 12% (inactive).
On the same count and under the same terms, in the case of `C=C(Br)CNC(=O)c1ccccc1` it was -39.4% (inactive); in that of `CSc1ccc(NC(=O)Nc2ccc(Nc3ccccc3)cc2)cc1`, -11.9% (inactive); in that of `O=S(=O)(O)c1cc(N=Nc2cc(S(=O)(=O)O)c3ccccc3c2O)ccc1/C=C/c1ccc(N=Nc2cc(S(=O)(=O)O)c3ccccc3c2O)cc1S(=O)(=O)O`, 13.7% (inactive).
Same read-out and setting: for `N#Cc1ccccc1OCCCCCCCCCCOc1ccccc1C#N` the value was 31.4% (inactive); for `N#CC(NCCCNC(C#N)c1ccccc1)c1ccccc1` (stereo not given), -23.7% (inactive); for `CCNCc1ccccc1`, -66.5% (inactive).
On the same count and under the same terms, in the case of `CCCCCCCCCCCCCCCCOc1ccc(C2=NCC(C)S2)c(C)c1` (stereo not given) it was 45.7% (inactive); in that of `CN(C)/N=C1/CCCCC1C(O)(c1ccccc1)c1ccccc1` (stereo not given), -73.3% (inactive); in that of `O=c1/c(=C/c2ccco2)sc2nc3ccccc3n12`, 29.8% (inactive).

The record behind these values is PubChem BioAssay (NCI).
